PNC inhibitor: blocks assembly of the perinucleolar compartment. PC3M PTB-GFP, PNC prevalence imaging, 16 h; stronger effect = lower value. activity change (PNC), negative = inhibition, % at 10 µM. 3.1% of 140,000 active;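 active = readout at or below -70, meaning at least 70% loss of cells showing the perinucleolar compartment, a nuclear body marking cancer cells; inconclusive = readout between -30 and a set limit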;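 note: plate controls were DMSO wells for no effect and camptothecin positive control wells for full effect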
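PC3M cells stably expressing PTB-GFP, 750–1000 cells/well, treated 16 h at 37 °C with compound (23 nl of library stock), in duplicate. After paraformaldehyde fixation and Hoechst stain, imaged at 20x; PNC prevalence scored by image analysis.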
Lamin A splicing: modulators of lamin A splicing; HeLa LMNA splicing GFP/RFP minigene ratio, 48 h; Potency, µM (titrated, usually from 46.1 µM), for the others: top-dose ratio change, negative = inhibition, hits mostly inhibitors; 0.01% of 200,000 active; AID 1487; active = well fitted inhibition curve with a large enough effect in the signal ratio, with a control signal flat, not every such curve was filed as active; inconclusive = small, poorly fitted or top-dose-only effect, or effect the other way, or a change in a side signal; the % refers to the signal ratio; note: potency is the fitted concentration of half-maximal effect
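S3 HeLa stable clones carrying a lamin A-EGFP splicing minigene plus DsRed2 were seeded at 600 cells/well in Opti-MEM with 2% FBS, pin-dosed and incubated 48 h at 37°C. Acumen cytometry (488 nm) gave the GFP/RFP total-intensity ratio.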
Luc counter: Kinase-Glo luciferase inhibition (counter-screen); Potency, µM (doses to about 38.3 µM), for the others: at the highest dose activity change, negative = inhibition, actives largely listed as inhibitors; Kinase-Glo luciferase, ATP luminescence, 8 min; 0.28% of 200,000 active; AID 1379; active = well fitted inhibition curve with a large enough effect; inconclusive = small, poorly fitted or top-dose-only effect; note: potency is the fitted concentration of half-maximal effect; nearly all actives have a fitted effect of over 60% in size
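Kinase-Glo luciferase light output from ATP and luciferin was measured with 10 uM ATP, within the enzyme's linear range. Buffer: 50 mM imidazole pH 7.2, 50 mM KCl, 7 mM MgCl2, 0.01% Tween 20, 0.05% BSA; luminescence read after 8 min at ambient temperature.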
ALDH1A1 inh: ALDH1A1 (human) enzyme inhibition; P00352; Potency, µM (top dose mostly 75.3 µM), for the others: at the top dose activity, negative = inhibition, most hits filed as inhibitors; Purified ALDH1A1, NADH fluorescence, propionaldehyde substrate; AID 1030; 7.3% of 220,000 active;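 note: potency is the fitted concentration of half-maximal effect; plate controls were no enzyme wells and a reference inhibitor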
Target sequence (P00352 whole entry, looked up): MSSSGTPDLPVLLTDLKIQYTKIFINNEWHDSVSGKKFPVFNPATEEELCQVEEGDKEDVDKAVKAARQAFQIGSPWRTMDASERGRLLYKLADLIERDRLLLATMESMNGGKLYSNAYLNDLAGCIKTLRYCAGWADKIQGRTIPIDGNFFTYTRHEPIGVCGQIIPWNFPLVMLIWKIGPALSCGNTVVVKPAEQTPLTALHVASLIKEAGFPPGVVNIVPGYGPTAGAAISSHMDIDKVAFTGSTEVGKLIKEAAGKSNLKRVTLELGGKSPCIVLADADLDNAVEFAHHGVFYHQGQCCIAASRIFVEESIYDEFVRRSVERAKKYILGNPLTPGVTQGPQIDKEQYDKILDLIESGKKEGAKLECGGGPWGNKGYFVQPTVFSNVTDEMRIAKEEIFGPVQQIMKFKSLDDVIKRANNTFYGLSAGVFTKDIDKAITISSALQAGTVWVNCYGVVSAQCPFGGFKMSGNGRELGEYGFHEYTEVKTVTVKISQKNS
IMPase inh: IMPase inhibition in cells; P97697; CHO-M1 cells, IP1 accumulation, HTRF TR-FRET ratio; inhibition (IP1 accumulation), % at 46.1 µM; 120,000 tested, under 10 active; active = well fitted curve in the direction sought with a large enough effect in the signal ratio, not every such curve was filed as active; inconclusive = small, poorly fitted or top-dose-only effect, or a change in a side signal; inactive = no such curve, though single readings can be large or run the other way; the % refers to the signal ratio;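 note: cells stimulated with carbachol in lithium chloride buffer; plate controls were DMSO basal wells for no effect and reference inhibitor wells for full effect; higher means more IMPase inhibition seen as more IP1 and lower FRET ratio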
Target sequence (P97697 whole entry, looked up): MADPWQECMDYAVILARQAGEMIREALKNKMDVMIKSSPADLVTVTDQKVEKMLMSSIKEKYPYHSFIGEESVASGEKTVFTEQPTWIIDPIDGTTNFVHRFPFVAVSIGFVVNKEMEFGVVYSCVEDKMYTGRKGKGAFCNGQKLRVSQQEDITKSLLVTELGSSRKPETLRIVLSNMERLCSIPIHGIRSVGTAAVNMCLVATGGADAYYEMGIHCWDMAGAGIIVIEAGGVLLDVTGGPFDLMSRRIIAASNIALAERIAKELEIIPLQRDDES
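Cellular IMPase inhibition is scored as a rise in cytosolic IP1, detected by competitive TR-FRET between d2-labelled IP1 and a europium anti-IP1 antibody. M1-expressing CHO cells were stimulated with carbachol for 30 min at 37C, with lithium (50 mM LiCl) present in the buffer.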
HPGD block: inhibitors of human 15-hydroxyprostaglandin dehydrogenase (HPGD); P15428; purified HPGD, NADH fluorescence kinetic, PGE2 substrate; Potency, µM, without a hit: at the highest dose activity change, negative = inhibition, most hits filed as inhibitors; 4.3% of 150,000 active; note: potency is the fitted concentration of half-maximal effect
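NADH formation kinetics: reaction with 30 uM PGE2 and 1 mM NAD+ (final), 20 nM enzyme, Tris-HCl pH 8 with Tween 20, after 15 min compound preincubation at room temperature. Fluorescence change, last versus first of five reads.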
Active calls of the source: *; ? = inconclusive; . = no result shown; [ ] = dose if it differs, or a comment. The list is not random: actives were taken first. Their share in the collection is about 10%. Unless noted, calls come from the whole dose curve; as a rule, active = well fitted inhibition curve with a large enough effect (not every such curve was filed as active); inconclusive = small, poorly fitted or top-dose-only effect, or another doubt; inactive = no such curve, though single readings can be large or run the other way. Unless noted, % is set by controls: 0 for no effect and ±100 for the full control effect.

SMILES	PNC inhibitor	Lamin A splicing	Luc counter	ALDH1A1 inh	IMPase inh	HPGD block
O=C(CN(Cc1ccccc1)S(=O)(=O)c1ccccc1)N/N=C/c1ccccc1[N+](=O)[O-]	7	-13%	2%	11µM*	5	-1%
CC(Oc1ccc(-c2nccc(-c3ccccn3)n2)cc1)C(=O)NN (centres undefined)	6	1%	-2%	18µM*	7	-5%
O=C(Nc1ccc(-n2cnnn2)cc1)C1CCC1	-25	0%	-2%	-7%	5	-13%
CCOCC(=O)N1CCN(c2cccc(Cl)c2)CC1	.	.	-4%	3.2µM*	.	.
CCOC(=O)c1cccc(NC(=O)c2cccs2)c1	-23	-6%	-4%	13%	10	-16%
O=C(C1CCN(C2CC(=O)N(c3ccc(F)cc3)C2=O)CC1)N1CCOCC1 (centres undefined)	59	2%	-5%	7.1µM*	?	-7%
Cc1ccc(O)c(-c2cc(C(F)(F)F)[nH]n2)c1	10	5%	1%	8%	1	14µM*
O=C(CC1(O)C(=O)N(Cc2cccc3ccccc23)c2ccccc21)c1cccnc1 (centres undefined)	-25	?	7%	0.11µM*	8	-22%
C=CCNC(=O)c1cc(Cl)ccc1Cl	-9	2%	-6%	0%	-20	20µM*
Cc1c(C(=O)Nc2ccccc2N2CCOCC2)sc2nc3n(c(=O)c12)CCC3	-127*	4%	-1%	9%	-7	-27%
Cc1cccc(N2C(=O)CC(Sc3ccccc3C(=O)O)C2=O)c1 (centres undefined)	-14	-10%	0%	5µM*	-1	-12%
Cc1cccc(N2C(=O)CC(Sc3ncn[nH]3)C2=O)c1 (centres undefined)	.	.	-3%	14µM*	.	.
Cc1ccc(-n2cc(CN3CCN(c4ccccn4)CC3)c(-c3ccc(F)cc3)n2)cc1	.	.	6%	2%	.	.
COc1ccc(-n2c(SCC(=O)N3CCCCC3)nc(O)cc2=O)cc1	33	3%	-3%	22µM*	-6	-7%
CN(CCc1ccccn1)C(=O)c1nn2c(C(F)(F)F)cc(-c3ccco3)nc2c1Cl	14	29%	2%	25µM*	4	-19%
COCCn1c(=O)c(C)nc2cnc(N3CCN(C)CC3)nc21	.	7%	.	?	.	.
O=C(c1ccc(S(=O)(=O)N2CCCCC2)cc1)N1CCN(CCN2C(=O)c3cccc4cccc(c34)C2=O)CC1	.	?	0%	0.63µM*	.	.
COC(=O)c1c(NC(=O)c2cccc([N+](=O)[O-])c2)sc(C(N)=O)c1C	.	?	-1%	7.9µM*	.	.
COc1ccc(-c2csc(NC(=O)CN3C(=O)CCC3=O)n2)cc1OC	44	-16%	4%	1%	-9	28µM*
Cc1ccc(CC(=O)N2CCC(c3nc4c(nnn4Cc4ccccc4)c(=O)[nH]3)CC2)cc1	15	7%	1%	-7%	-7	?
NC(=S)N/N=C\c1c[nH]c2ccccc12	.	.	-5%[7.66 µM]	0%[13.5 µM]	.	-13%
CCOC(=O)C1=C(c2ccccc2)NC(=O)NC1c1cc(Br)c(O)c(OC)c1 (centres undefined)	.	.	3%	22µM*	.	.
CCC(Sc1nc2ccc(N)cc2s1)C(=O)Nc1nccs1 (centres undefined)	-22	0%	-1%	7.9µM*	7	25µM*
O=C(CN(Cc1ccco1)C(=O)CNS(=O)(=O)c1ccc(F)cc1)NCCc1ccccc1	34	-4%	1%	4%	-1	-7%
Cc1cc(C)cc(C(=O)/C=C2\NC(=O)CS2)c1	1	6%	-2%	-3%	-3	?
SMILES	PNC inhibitor	Lamin A splicing	Luc counter	ALDH1A1 inh	IMPase inh	HPGD block
O=C(NC1CC(=O)N(c2cccc(F)c2)C1)c1ccc(S(=O)(=O)N2CCCCC2)cc1 (centres undefined)	.	4%[46 µM]	.	.	.	.
O=c1c2ccccc2nnn1CSc1nnc2sc3ccccc3n12	?	12%	-27%	13µM*	4	-25%
CCOC(=O)N1CCN(C(=O)CN(c2cc(C)ccc2OC)S(=O)(=O)c2ccc(C)cc2)CC1	.	.	.	.	2	.
Cc1ccc(S(=O)(=O)N/N=C/c2cccc([N+](=O)[O-])c2)cc1	?	?	4%	?	8	-3%
CN(C)S(=O)(=O)c1cccc(NC(=O)CSc2nncn2-c2ccccc2)c1	.	-30%[46 µM]	2%	?	.	.
CCCCCCC(=O)Nc1nc(C)c(-c2csc(Nc3cc(Cl)ccc3C)n2)s1	33	11%[0.0737 µM]	0%	?	-2	-22%
O=C(COc1ccc(Cl)cc1Cl)NCc1ccncc1	-23	?	-7%	?	0	25µM*
CC(C)CC(NC(=O)C1CCCN1C(=O)OC(C)(C)C)C(=O)NCC(N)=O (centres undefined)	?	-2%	1%	12%	2	-8%
O=C(N/N=C/C=C/c1ccccc1[N+](=O)[O-])c1cc(-c2ccccc2)n[nH]1	-22	?	3%	?	.	25µM*
CC(NC(=O)CCN1C(=O)c2ccccc2C1=O)c1ccc2c(c1)CCCC2 (centres undefined)	-113*	11%	3%	?	.	-3%
Cc1ccc(CS(=O)(=O)CCC(=O)NCC2CCCO2)cc1 (centres undefined)	-84*	-13%	-2%	?	-8	-4%
CNc1nc(-c2ccccc2C)nc2ccccc12	.	-9%	.	8%	.	.
N/C(=N\OC(=O)c1ccc2c(c1)OCO2)c1cccc(Br)c1	.	.	13µM*	9%	.	.
O=C(c1cnccn1)N1CCC2(CC1)CN(c1ncccn1)C2	.	.	-5%	?	.	?
COCCCNC(=O)CSc1nc2ccccc2c(=O)n1Cc1ccco1	.	3%[46 µM]	.	.	.	.
Nn1c(=O)c2ccccc2n2c(SCc3ccc(C(F)(F)F)cc3)nnc12	18	-2%	14%	22µM*	0	11µM*
CCN=c1scc(-c2ccccc2)n1/N=C/c1ccccn1	-125*	?	-5%	?	.	-12%
COc1ccc(Nc2nc3cc(Cl)c(Cl)cc3n3cnnc23)cc1Cl	.	.	.	.	1	.
c1ccc(-n2ncc3c(NCc4cccs4)ncnc32)cc1	8	-7%	0%	?	8	5µM*
Cc1ccc(N2C(=O)CC(Nc3ccccc3)C2=O)cc1 (centres undefined)	40	-6%	17%	-4%	2	-9%
COc1cc(C=O)ccc1OCCOCCOc1cc(C)ccc1Cl	-1	?	.	4%	-1	.
Cc1ccc(C(=O)CSc2nnc(CNc3ccc(C)cc3C)n2Cc2ccco2)cc1	-15	-8%	1%	22µM*	-3	-16%
FC(F)(F)c1ccccc1-c1nc(Nc2ccncc2)c2ccccc2n1	.	?	-2%	?	.	?
COc1ccc2c(c1OC)C(=O)OC2Nc1nc(-c2cc3ccccc3oc2=O)cs1 (centres undefined)	-7	?	?	?	3	-25%
CO[C@@H](CCOCc1ccccc1)C[C@H]1O[C@H](C(=O)OC(C)C)C=C[C@@H]1C	.	.	-3%	-3%	.	-10%
N#Cc1cccc(NC(=O)N2CCCC3(CCN(C(=O)c4cccc(F)c4)CC3)C2)c1	.	.	-2%	-11%	.	-4%

Compound activity: PubChem BioAssay, National Center for Advancing Translational Sciences (NCATS)
